This excerpt belongs to a sample that is enriched for hits.
Tg IFNy HTS – T. gondii growth inhibition under IFN-gamma | AID 1259416 | Toxoplasma gondii growth in IFN-gamma-treated host cells; stronger effect = lower value | hit rate 3.8% among 69,000 | activity change, negative = inhibition, % (concentration not given with the values); in the data active = activity change below about -70%, passing the limit was not always enough;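 also: host cells are HeLa cells infected with Toxoplasma gondii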
* = called active by the depositor; i = inactive; ! = not confirmed by another sample.

SMILES | Tg IFNy HTS
CCn1c(CC2CCN(C(=O)C3COCCO3)CC2)nn(C)c1=O (centres undefined) | 28
O=C(NCCc1ccccn1)Nc1nnc(-c2ccc(F)cc2)s1 | -5
CC(C)OCC(=O)Nc1cnn(CC(=O)Nc2ccc(F)cc2)c1 | 2
C[C@@H]1CN([C@@H](C)CO)C(=O)c2c(c3ccccc3n2C)-c2ccccc2CO[C@@H]1CN(C)C(=O)[C@@H](Cc1ccccc1)N(C)C | -31
NC(=O)N1Cc2nccn2CC(COc2cccnc2)C1 (centres undefined) | -100*
COc1cccc(-c2nc3c(s2)CN(C(=O)Nc2ccc(OC)cc2OC)CC3)c1 | 35
CS(=O)(=O)c1ccc(-c2ccccc2C(N)=O)cc1 | 3
CCC(=O)N1CCCC(c2cc(C(F)(F)F)c3c(=O)n(C)c(=O)n(C)c3n2)C1 (centres undefined) | -79*
CC1CCCCN1C(=O)c1ccn(-c2ccc3ccccn23)n1 (centres undefined) | -20
CC1(C(=O)NCc2ccc(F)cc2F)CCN(C(=O)c2ccc(F)cc2)CC1 | 14
CCOc1cccc(C2c3[nH]c4ccccc4c3CCN2C(=O)c2ccc(Br)cc2)c1 (centres undefined) | -98*
Cc1ccc(C(=O)c2cc(O)c(O)c([N+](=O)[O-])c2)cc1 | -80*!
CCCNC(=O)c1nc(Nc2ccc(CC)cc2)c2ccccc2n1 | -83*
O=C(Nc1ccccc1)C1CCN(S(=O)(=O)c2ccc(-n3cnnn3)cc2)CC1 | 8
CCCN1C[C@H](C)[C@@H](OC)CN(C)C(=O)c2cc(NC(=O)C3CCC3)ccc2OC[C@@H]1C | 7
CCOC(=O)c1nc(N(Cc2cccs2)C2CCCC2)c2ccccc2n1 | -76*
Cc1cc(C)n(Cc2nc(-c3ccc(NC(=O)c4ccc(C)c(F)c4)cc3)oc2C)n1 | 17
CCN(Cc1ccncc1)C(=O)c1cccc(NCc2ccc(C)cc2)c1 | 0
CCOc1ccc(C(=O)NCCc2csc(-c3ccc(OC)cc3)n2)cc1 | 38
CCOC(=O)c1ccccc1NC(=O)N1CCC2(CC1)Nc1cc(OC)ccc1-n1cccc12 | 68
COc1ccc(C(=O)N2CCc3c([nH]c4ccccc34)C2c2ccc(SC)cc2)cc1OC (centres undefined) | i
CC(=O)OCC(=O)[C@H]1CCC2C3CCC4=CC(=O)CC[C@]4(C)C3CC[C@@]21C (some centres undefined) | -30
O=C(Nc1cccc(C(F)(F)F)c1)Nc1csc(Cc2ccsc2)n1 | -93*
O=C(NCc1ccc(-c2cccs2)cc1)c1ncoc1-c1ccccc1 | 2
Cc1[nH]ncc1C(=O)N1CCC2(CC1)COc1ccccc1S(=O)(=O)N(CC(C)C)C2 | -48
SMILES | Tg IFNy HTS
CCOc1ccccc1CNC(=O)c1nc(N2CCOCC2)c2ccccc2n1 | -66
O=C1NC(=O)C(c2cnc3ccccn23)=C1c1cn2c3c(cc(F)cc13)CN(C(=O)N1CCCCC1)CC2 | -87*
COc1ccc(S(=O)(=O)N2CCC3(CC2)Nc2ccccc2-n2cccc23)cc1Cl | 22
Cn1c(SCc2ccccc2)nnc1-c1ccc(C(C)(C)C)cc1 | 1
CC(C)(C)c1[nH]cnc1/C=c1\[nH]c(=O)/c(=C/c2ccccc2)[nH]c1=O | -87*
CC(C(=O)N(C)C)N(C)Cc1ccnn1-c1ccccc1 (centres undefined) | 5
CCc1ccc(NC(=S)Nc2ccc(Cl)cc2C(=O)c2ccccc2)cc1 | -96*
CCOc1ccc(-c2nc3c(s2)CN(S(=O)(=O)c2cccc(Cl)c2C)CC3)cc1 | -65
Cn1cnc2cc3c(Nc4cccc(Br)c4)ncnc3cc21 | 1
CNC(=O)CN1CCCC12CCN(C(=O)c1cnccn1)CC2 | 0
Cc1cc(CN2CC3C[C@@H](O)CN3C[C@@H]2C)c(C)n1-c1ccc2c(c1)OCO2 (some centres undefined) | 2
Cc1ccc(NS(=O)(=O)c2cc(F)c(Br)cc2F)cc1 | 1
CC(C)N1CCC(N2CCN(Cc3cccn3-c3ccccn3)CC2CCO)CC1 (centres undefined) | 15
COc1ccc(-c2nc(Cn3ccn4nc(-c5ccc(F)cc5)cc4c3=O)c(C)o2)c(OC)c1 | 58
COc1cc(OC)c(-c2c(C#N)c(N)nc(OC)c2C#N)c(OC)c1 | 36
Cc1ccc(SCCNc2nccc(-c3cn(C)nc3C)n2)cc1 | -27
Cc1nc(N)n(CCC(=O)O)c(=O)c1C | 31
Cc1noc(C)c1NC(=O)N1CCN(c2ncccn2)CC1 | 2
CCCCCN1CC2CN(C(=O)Nc3ccccc3)CC21 (centres undefined) | 129
Cn1nc(CN2CCCC2)c2c1CN(S(=O)(=O)Cc1ccccc1)CC2 | -4
O=c1oc2ccccc2cc1-c1csc(-c2ccc([N+](=O)[O-])cc2)n1 | -1
CSc1nsc(SC)c1C(=O)Nc1ccc(-c2csnn2)cc1 | 19
CC(=O)c1ccc2c(c1)N(CCCN(C)C)c1ccccc1S2 | 11
CC(C)N(Cc1ccccc1)S(=O)(=O)c1cccs1 | -15
O=C(CN1C(=O)CCc2cc(S(=O)(=O)N3CCOCC3)ccc21)NC1CCCc2ccccc21 (centres undefined) | 3
SMILES | Tg IFNy HTS
CCN(CC)c1ccc(NC(=O)CN2C(=O)CCc3cc(Br)ccc32)c(C)c1 | 251
CN(C)Cc1noc2c1CN(C(=O)c1cnccn1)CC2 | -34
CCCCNC(=O)c1ccc(-c2nc(CN3CCc4ccccc43)c(C)o2)cc1 | -66
COc1cccc(CC(=O)N2CCc3ncnc(NC4CC4)c3CC2)c1 | -3
CC(=O)NCCc1csc(-c2cccc(F)c2)n1 | 102
[O-][NH2+]c1ccc(O)c2ncccc12 | -84*!
Cc1csc2ncnc(-c3cccc4[nH]ccc34)c12 | -74*
O=C(Nc1ccccc1F)c1cncc(NS(=O)(=O)c2ccc(Br)cc2)c1 | -10
COc1ccc(/C=C(\NC(=O)c2ccc(C)cc2)c2nc(=S)[nH][nH]2)cc1OC | 4
O=C(c1cccc(C(F)(F)F)c1)N1CCN(S(=O)(=O)c2cc3c4c(c2)CCN4C(=O)CC3)CC1 | 25
Cn1nc(-c2ccc(S(N)(=O)=O)s2)cc1C(F)(F)F | 23
FC(F)(F)C(F)(F)C(F)(F)c1nnc(-n2cccc2)s1 | -62
C[C@H](CO)N1C[C@H](C)[C@H](CN(C)Cc2ccc(-c3ccccc3)cc2)Oc2ccc(N(C)C)cc2CC1=O | -83*
CCOc1cccc(C[C@@H]2CC[C@H](CN3CCOCC3)O2)c1 | 0
COc1cccc(-c2ccc(C(=O)N3CCC(CN4CCCC4=O)CC3)cn2)c1 | 0
CCN(CC)CCCNC(=O)C1=C(C)C(=O)OC12CCN(C(C)=O)CC2 | 97
CCc1nc(OCC(=O)Nc2ccc(Cl)c(C(F)(F)F)c2)c2ccccc2n1 | -14
CO[C@@H]1CN(C)C(=O)c2cc(NC(=O)c3cccc(F)c3)ccc2OC[C@@H](C)N(C)C[C@H]1C | 3
